tim23-1 inh = inhibits growth of tim23-1 mutant yeast | actives 1.3% (n = 330,000) | S. cerevisiae tim23-1 growth, BacTiter-Glo luminescence, 24 h | inhibition, % at 20 µM | AID 463212;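 active means growth inhibition of the mutant yeast at or above 50%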;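 further: temperature-sensitive mutant grown at 25 °C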
NLRP3 yeast inh = inhibitors of NALP3 inflammasome in yeast; Yeast reconstituted NLRP3/ASC/caspase-1, beta-gal luminescence, 24 h; inhibition, % at 10 µM; actives 0.39% (n = 330,000); AID 2825;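 active means inhibition of 50% or more; inactive means inhibition below 50%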
PfHsp90 set2 = growth inhibition of yeast expressing Plasmodium Hsp90; S. cerevisiae expressing PfHsp90, BacTiter-Glo ATP, 48 h; yeast lacking PDR1 and PDR3 efflux regulators; AID 504621; inhibition, % at 9.4 µM; actives 0.32% (n = 310,000);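 active means every replicate shows inhibition above about 80%, whatever the replicate mean, limit read from the data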
tim10-1 inh = growth inhibitors of tim10-1 mutant yeast. AID 463190. S. cerevisiae tim10-1 ts strain growth, BacTiter-Glo, 24 h. inhibition, % at 20 µM. actives 2.2% (n = 330,000);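 active means inhibition of at least 40%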;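 further: mutant grown at 25 °C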
SKKanGAS inh = inhibitors of SKKanGAS S. pyogenes growth in kanamycin (SK-promoter or general growth effect) | AID 1662 | actives 1.3% (n = 300,000) | inhibition, % at 7.5 µM | BacTiter-Glo, 6 h;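 active means mean replicate score, as percent of positive control median, at least 50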;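 further: strain carries kanamycin resistance gene driven by streptokinase promoter and grows in 40 µg/ml kanamycin; loss of luminescence reflects streptokinase promoter inhibition or plain growth inhibition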
TIM10 inh = inhibits growth of TIM10 yeast strain; actives 1.4% (n = 330,000); inhibition, % at 10 µM; S. cerevisiae TIM10 strain growth, BacTiter-Glo luminescence, 24 h;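 active means inhibition of 40% or more at the single tested concentration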;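 further: wild-type TIM10 isogenic control strain grown at permissive 25 °C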
NALP3 yeast conf = confirmation of NALP3 inhibitors in yeast; shares compounds with NLRP3 yeast inh; yeast expressing human NALP3, luminescence; actives 81% (n = 1,300); inhibition, % at 10 µM; AID 435006; in the data active means inhibition above about 48%
Casp1-ASC yeast = active in yeast caspase-1-ASC counter-screen for NALP3 inhibitors. AID 488784. shares compounds with NLRP3 yeast inh. yeast expressing Caspase-1-ASC, luminescence counter screen. actives 66% (n = 1,000). inhibition, % at 10 µM
NALP3 yeast rt = retest-confirmed inhibitor of NALP3 in yeast; inhibition, % at 10 µM; AID 488794; shares compounds with NLRP3 yeast inh; actives 53% (n = 1,000); yeast expressing human NALP3, luminescence read-out
Numbers stand for hits; 0 = inactive; ? = inconclusive; - = no result shown. Rows were chosen to be rich in hits. Some 4.6% of all compounds tested hit in one or more screens of this group. Unless noted, no stated cut-off is given here; in the data, active means inhibition above about 50%; inactive means the rest.

SMILES | tim23-1 inh | NLRP3 yeast inh | PfHsp90 set2 | tim10-1 inh | SKKanGAS inh | TIM10 inh | NALP3 yeast conf | Casp1-ASC yeast | NALP3 yeast rt
COC(=O)c1cccc(NS(=O)(=O)c2cccs2)c1C | - | - | 0 | - | 0 | - | - | - | -
O=S(=O)(c1cccc(Br)c1)N1CCN(CCc2ccccc2)CC1 | 0 | 53 | 0 | 0 | 0 | 0 | 71 | 52 | 0
Cc1ccc([N+](=O)[O-])cc1NC(=O)c1ccc(C(C)(C)C)cc1 | 0 | 57 | 0 | 0 | 0 | 0 | 51 | 0 | 0
Cn1c(=O)c(C(=O)NNC(=O)c2ccccc2F)c(O)c2ccccc21 | 0 | 64 | 0 | 0 | 61 | 0 | 82 | 0 | 54
Oc1c(N=Nc2ccccc2)sc2ccccc12 | 0 | 50.6 | 0 | 0 | 0 | 0 | 70.7 | - | -
COc1cc(-c2nc3ccccn3c2/N=C/c2cc(OC)c(O)cc2Cl)ccc1O | 0 | 0 | 0 | 0 | 0 | 0 | 0 | - | -
CCn1c(=O)c(C(=O)NCc2ccccc2)c(O)c2ccccc21 | 0 | 0 | 0 | 0 | 0 | 0 | - | - | -
COc1ccc(C=Nc2ccc3[nH]ncc3c2)c(O)c1 | 0 | 0 | 0 | 0 | 0 | 0 | - | - | -
NC(=O)C1=C(N=C2CCCCC2)CCCC1 | - | - | 0 | - | - | - | - | - | -
COCCn1c(SCC(=O)N2CCC(C)CC2)nc2c([nH]c3ccccc32)c1=O | 0 | 0 | 0 | 0 | 0 | 0 | - | - | -
O=C(NNC(=O)c1c(O)c2ccccc2[nH]c1=O)c1ccccc1Br | 0 | 57 | 0 | 0 | 0 | 0 | 72 | 0 | 0
O=C(COc1ccc(Br)cc1Cl)NC1CCCCC1 | 0 | 53 | 0 | 0 | 0 | 0 | 0 | - | -
O=C(CNC(=O)c1ccc(Br)o1)NCC1COc2ccccc2O1 (centres undefined) | 0 | 0 | 0 | 0 | - | 0 | - | - | -
C=C(CC[C@@H](O)C(C)(C)O)[C@H]1CC[C@]2(C)[C@@H]1CCC1[C@@]3(C)CCC(=O)C(C)(C)C3CC[C@]12C (some centres undefined) | 0 | 54.4 | 0 | 0 | - | 0 | 0 | 51.9 | 0
CCn1c(COc2ccc(C)cc2)nc2ccccc21 | 0 | 64.7 | 0 | 0 | 0 | 0 | 78.8 | - | -
COc1ccccc1CC(=O)O/N=C(\N)c1ccccn1 | 0 | 0 | 0 | 0 | 0 | 0 | - | - | -
COc1ccc(CSCCN)cc1Cl | 0 | 67.6 | 0 | 0 | 0 | 0 | 69.5 | 70.6 | 73.2
O=C(Nc1ccc(N2CCCCC2)cc1)C(Cl)c1ccccc1 (centres undefined) | 0 | 50.3 | 0 | 0 | 0 | 0 | 55.8 | 0 | 0
Cc1ccc2nc(N3CCN(C(=O)CCCC(=O)O)CC3)nc(-c3ccccc3)c2c1 | 0 | 0 | 0 | 0 | 0 | 0 | - | - | -
Cc1nnc(SCC(=O)N2c3ccccc3C(C)(c3ccccc3)CC2(C)C)s1 (centres undefined) | 0 | 0 | 0 | 0 | 0 | 0 | - | - | -
COc1ccc([N+](=O)[O-])cc1NC(=O)Cc1ccccc1Cl | 0 | 0 | 0 | 0 | 0 | 0 | - | - | -
N#CC/C(N)=N/Nc1nc2ccccc2nc1Cc1ccccc1 | 0 | 0 | 0 | 0 | 0 | 0 | - | - | -
Cn1cc(S(=O)(=O)N2CCCC2)cc1C(=O)Nc1cccc(C(F)(F)F)c1 | 0 | 0 | 0 | 0 | 0 | 0 | - | - | -
CC(=O)Oc1ccc(Oc2ccc(-c3noc(C)n3)cc2)cc1 | 0 | 56 | 0 | 0 | 0 | 0 | 72 | 70 | 56
CCn1c(COc2ccc(C)cc2)nnc1SCc1ccc(C#N)cc1 | 0 | 61 | 0 | 0 | ? | 0 | 71 | 54 | 0
CCCCOC(=O)c1ccc(O)cc1 | 0 | 0 | 0 | 0 | 0 | 0 | - | - | -
COc1ccc(/C=C2\Oc3ccccc3C2=O)cc1 | 0 | 0 | 0 | 0 | - | 0 | - | - | -
COc1cccc(N2CC(NC(=O)C(=O)c3c[nH]c4ccccc34)CC2=O)c1 (centres undefined) | 0 | 0 | - | 0 | 0 | 0 | - | - | -
O=S(=O)(c1ccsc1)N1CC=C(c2ccccc2)CC1 | 0 | 58.4 | 0 | 0 | 0 | 0 | 61.1 | 0 | 0
O/N=C/c1ccc2cccc(O)c2n1 | 0 | 0 | 0 | 0 | 0 | 0 | - | - | -
